According to PubChem BioAssay (NCATS):
Inconclusive results are not listed. The source made the active and inactive calls. Calls follow the shape of the dose curve; as a rule, active = well fitted inhibition curve with a large enough effect; inconclusive = small, poorly fitted or top-dose-only effect; inactive = flat fitted curve, though single readings scatter.

What was measured:
Assay in all cases: qHTS profiling for inhibitors of Plasmodium falciparum proliferation (AID 504749); also: nearly all actives have a fitted effect of over 60% in size
Details in all cases: P. falciparum in erythrocytes, SYBR Green DNA, 72 h; series mostly up to 28.7 µM
CP291 = system: CP291
Method in brief: (§1)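 Fluorescence of SYBR Green-bound parasite DNA, read at 485/535 nm, served as the growth measure. Infected erythrocytes were cultured with compound 72 h; artemisinin (0.29 uM) and DMSO wells defined the normalization range.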

CP305 = system: CP305
Method in brief: as §1

CP315 = system: CP315
Method in brief: as §1

CP325 = system: CP325
Method in brief: as §1

CP329 = system: CP329
Method in brief: as §1

CP335 = system: CP335
Method in brief: as §1

DFO2036 = system: DFO2036
Method in brief: as §1

DIV14 = system: DIV14
Method in brief: as §1

DIV17 = system: DIV17
Method in brief: as §1

DIV30 = system: DIV30
Method in brief: as §1

Dd2 = system: Dd2
Method in brief: as §1

ECU = system: ECU
Method in brief: as §1

FAB9 = system: FAB9
Method in brief: as §1

GB4 = system: GB4
Method in brief: as §1

HB3 = system: HB3
Method in brief: as §1

ICS = system: ICS
Method in brief: as §1

JCK = system: JCK
Method in brief: as §1

N140 = system: N140
Method in brief: as §1

P93_24 = system: P93_24
Method in brief: as §1

CP297 = system: CP297
Method in brief: as §1

Measured: Potency
Potency is read from the fitted curve at half-maximal effect.

CN1CCN(CC(=O)N2c3ccccc3C(=O)Nc3cccnc32)CC1
not listed: CP297
inactive: all other assays above

NC(=Nc1ccccc1)Nc1ccccc1
not listed: DIV14 | Dd2 | GB4 | CP297
inactive: all other assays above

CC(C)COCC(CN(Cc1ccccc1)c1ccccc1)N1CCCC1 (centres undefined)
inactive: CP325 | CP329 | DIV14 | DIV17 | ECU | FAB9 | HB3 | JCK | P93_24

CCN(CC)CCNC(=O)c1cc(S(C)(=O)=O)ccc1OC
inactive: CP335 | DFO2036 | Dd2 | ECU | FAB9 | HB3 | ICS | JCK | N140 | P93_24

CN(C)CCCN1c2ccccc2Sc2ccccc21
active: DIV14 1.81 µM | DIV17 2.87 µM | Dd2 3.16 µM
inactive: CP297 | ECU | FAB9 | HB3

Cc1nc2sccn2c(=O)c1CCN1CCC(=C(c2ccc(F)cc2)c2ccc(F)cc2)CC1
inactive: CP305 | CP315 | CP325 | CP329 | FAB9
active: DIV17 16.9 µM | ICS 8.91 µM

CCCN1C[C@H](CSC)C[C@@H]2c3cccc4[nH]cc(c34)C[C@H]21
active: DIV17 7.57 µM | ICS 11.2 µM
inactive: CP297 | CP305 | CP315 | CP325 | CP329 | DFO2036 | FAB9 | HB3

CCOC(=O)c1cnc2c(cnn2CC)c1NN=C(C)C
not listed: DIV14 | DIV17 | ICS | CP297
inactive: all other assays above

c1cnc(N2CCN(Cc3ccc4c(c3)OCO4)CC2)nc1
not listed: DIV14 | CP297
inactive: all other assays above

CN(C)C/C=C(/c1ccc(Br)cc1)c1cccnc1
active: Dd2 12.6 µM
not listed: CP291 | DIV14 | ECU | GB4 | ICS | P93_24 | CP297
inactive: all other assays above

OC(CCN1CCCCC1)(c1ccccc1)C1CCCCC1 (centres undefined)
inactive: CP297 | CP305 | CP315 | CP325 | CP329 | DFO2036 | FAB9 | GB4 | HB3 | JCK

CN(C)CC/C=C1\c2ccccc2COc2ccccc21
inactive: CP297 | CP315 | DFO2036 | ECU | FAB9 | HB3 | JCK
active: Dd2 8.91 µM

NC(N)=N/N=C/c1c(Cl)cccc1Cl
inactive: JCK
active: GB4 12 µM | ICS 8.91 µM

CN(C(=O)CCCOc1ccc2[nH]c(=O)ccc2c1)C1CCCCC1
inactive: CP305 | CP315 | CP325 | CP329 | CP335 | DFO2036 | ECU | FAB9 | GB4 | HB3 | N140

CCN(CC)CCOCCOC(=O)C1(c2ccccc2)CCCC1
inactive: CP315 | CP329
active: CP297 6.75 µM | CP305 13.5 µM | CP325 15.1 µM | CP335 9.53 µM | DFO2036 12.6 µM | DIV14 2.39 µM | DIV17 3.79 µM | DIV30 7.57 µM | Dd2 2.51 µM | ECU 11.2 µM | GB4 6.01 µM | HB3 12.6 µM | ICS 1.41 µM | N140 7.08 µM | P93_24 6.31 µM

C=CCc1ccccc1OCC(O)CNC(C)C (centres undefined)
active: DIV14 8.49 µM | DIV17 8.49 µM | Dd2 7.94 µM | GB4 7.57 µM | ICS 11.2 µM | N140 11.2 µM | P93_24 4.47 µM
inactive: FAB9

CN(C)CC[C@@H](c1ccc(Br)cc1)c1ccccn1
inactive: CP305 | CP315 | CP325 | DFO2036 | ECU | FAB9 | HB3
active: DIV14 3.79 µM | DIV17 7.57 µM | Dd2 2.51 µM

CCc1cccc(N(C)C(N)=Nc2cccc3ccccc23)c1
inactive: CP315 | FAB9 | HB3
active: DIV14 1.51 µM | DIV17 1.35 µM | DIV30 7.57 µM | Dd2 3.16 µM | ECU 7.94 µM | GB4 5.36 µM | ICS 2.82 µM

CCCCCCCC/C=C\CCCCCCCC(=O)NCc1ccc(O)c(OC)c1
inactive: CP297 | CP305 | CP315 | CP325 | CP329 | DIV17 | DIV30
active: Dd2 14.1 µM

COc1ccc(CCN(C)CCCC(C#N)(c2cc(OC)c(OC)c(OC)c2)C(C)C)cc1OC (centres undefined)
active: DIV17 13.5 µM | Dd2 5.62 µM | ICS 7.94 µM
inactive: FAB9

CNCCC(Oc1ccccc1OC)c1ccccc1 (centres undefined)
inactive: CP297 | CP315 | FAB9 | HB3
active: DIV14 4.78 µM | DIV17 8.49 µM | Dd2 6.31 µM

O=C(O)CN(CCN(CC(=O)O)CC(=O)O)CCN(CC(=O)O)CC(=O)O
not listed: CP291 | CP305 | DIV17 | GB4
inactive: all other assays above

NC(N)=NC(=O)Cc1c(Cl)cccc1Cl
inactive: DIV14 | DIV17
active: CP329 6.01 µM | CP335 9.53 µM | DFO2036 10 µM | GB4 6.75 µM | ICS 7.94 µM

COCCOC(=O)C1=C(C)NC(C)=C(C(=O)OC(C)C)C1c1cccc([N+](=O)[O-])c1 (centres undefined)
inactive: CP329 | FAB9
active: CP335 4.78 µM | DIV14 13.5 µM | DIV17 13.5 µM | DIV30 12 µM | ICS 7.08 µM | N140 12.6 µM

Fc1ccc(C(c2ccc(F)cc2)N2CCN(C/C=C/c3ccccc3)CC2)cc1
active: ECU 11.2 µM | HB3 11.2 µM | ICS 8.91 µM | N140 11.2 µM | P93_24 8.91 µM

CC(C)(C)c1ccc(C(=O)CCCN2CCC(OC(c3ccccc3)c3ccccc3)CC2)cc1
inactive: CP315 | JCK
active: CP305 10.7 µM | CP335 6.75 µM | Dd2 10 µM | GB4 10.7 µM | ICS 4.47 µM | N140 10 µM

COc1cc(C(=O)OCCCN2CCCN(CCCOC(=O)c3cc(OC)c(OC)c(OC)c3)CC2)cc(OC)c1OC
active: CP335 4.78 µM | DIV14 9.53 µM | DIV17 12 µM | Dd2 12.6 µM | ECU 8.91 µM | GB4 13.5 µM | ICS 8.91 µM | N140 12.6 µM | P93_24 10 µM

Cc1nc2ccccn2c(=O)c1CCN1CCC(C(=O)c2ccc(F)cc2)CC1
active: DIV14 6.75 µM | ICS 8.91 µM
not listed: CP291 | CP335 | DIV17 | DIV30 | Dd2 | GB4 | P93_24
inactive: all other assays above

O=C1NCN(c2ccccc2)C12CCN(CCCC(c1ccc(F)cc1)c1ccc(F)cc1)CC2
active: CP305 7.57 µM | CP329 4.78 µM | CP335 4.78 µM | DFO2036 7.08 µM | DIV14 7.57 µM | DIV17 6.75 µM | Dd2 5.01 µM | ECU 5.62 µM | GB4 6.75 µM | HB3 7.08 µM | ICS 3.98 µM | N140 5.62 µM | P93_24 4.47 µM
inactive: FAB9

CC(=O)[C@]1(O)Cc2c(O)c3c(c(O)c2[C@@H](O[C@H]2C[C@H](N)[C@H](O)[C@H](C)O2)C1)C(=O)c1ccccc1C3=O
active: CP291 9.53 µM | CP305 8.49 µM | CP315 15.1 µM | CP329 10.7 µM | CP335 1.69 µM | DFO2036 3.55 µM | DIV14 4.78 µM | DIV17 4.78 µM | Dd2 0.158 µM | ECU 7.94 µM | FAB9 11.2 µM | GB4 4.78 µM | HB3 4.47 µM | ICS 1.78 µM | JCK 8.91 µM | N140 4.47 µM | P93_24 4.47 µM

CC(C)[N+](C)(CCOC(=O)C1c2ccccc2Oc2ccccc21)C(C)C
inactive: CP315 | DIV30 | JCK

COc1ccc(CN(CCN(C)C)c2ccccn2)cc1
active: GB4 6.01 µM | JCK 1.26 µM
not listed: CP335 | DIV14 | DIV17 | DIV30 | Dd2 | N140 | CP297
inactive: all other assays above

CCOC(=O)C1=C(C)NC(C)=C(C(=O)OC)C1c1cccc([N+](=O)[O-])c1 (centres undefined)
active: HB3 11.2 µM | N140 11.2 µM
inactive: CP315 | FAB9

O=C(CCCN1CCC(O)(c2cccc(C(F)(F)F)c2)CC1)c1ccc(F)cc1
active: CP335 9.53 µM | DFO2036 10 µM | DIV14 6.75 µM | DIV17 13.5 µM | Dd2 5.62 µM | ECU 2.24 µM | GB4 6.01 µM | HB3 12.6 µM | ICS 5.01 µM | JCK 12.6 µM | N140 7.94 µM | P93_24 10 µM

c1cc(CN2CCCCC2)cc(OCCCNc2nc3ccccc3s2)c1
inactive: FAB9 | JCK
active: Dd2 6.31 µM

COCCCC/C(=N\OCCN)c1ccc(C(F)(F)F)cc1
active: Dd2 7.94 µM | P93_24 8.91 µM
inactive: FAB9 | HB3 | JCK

CCCC(C(=O)OCCN(CC)CC)(c1ccccc1)c1ccccc1
active: CP291 13.5 µM | CP335 8.49 µM | DIV14 8.49 µM | DIV17 7.57 µM | DIV30 13.5 µM | Dd2 14.1 µM | ECU 10 µM | GB4 10.7 µM | ICS 5.62 µM

CN(C)CCN(Cc1cccs1)c1ccccn1
active: CP297 3.38 µM | CP335 8.49 µM | DIV14 6.75 µM | DIV17 6.01 µM | Dd2 3.98 µM | GB4 3.79 µM | N140 11.2 µM | P93_24 7.94 µM
inactive: CP315 | ECU | FAB9 | HB3

CC1=C(C)C(=O)C(CCCCC#CCCCC#CCO)=C(C)C1=O
inactive: FAB9
active: CP297 15.1 µM | CP335 13.5 µM | DIV14 5.36 µM | DIV17 6.01 µM | DIV30 7.57 µM | ECU 2.82 µM | GB4 7.57 µM | ICS 2.24 µM | N140 7.94 µM | P93_24 5.01 µM

CCC(=O)c1ccc2c(c1)N(CCCN(C)C)c1ccccc1S2
active: DIV14 6.01 µM | DIV17 4.78 µM | Dd2 7.94 µM | ICS 8.91 µM
inactive: CP297 | CP315 | ECU | HB3

CCOC(=O)C1=C(C)NC(C)=C(C(=O)OC)C1c1cccc(Cl)c1Cl (centres undefined)
not listed: CP291 | CP329 | CP335 | ICS
inactive: all other assays above
